# From PubChem BioAssay (NCATS)
# Results filed as inconclusive are left out. Where a call stands in place of a potency, no number is given. The source made the active and inactive calls. Unless noted, the call rests on the fitted dose curve.
# Columns and labels:
# [1] = Confirmatory qHTS for activators (rescue) of SARS-CoV-2 Cytopathic Effect (CPE) (AID 1508606); further: nearly all actives have a fitted effect of over 70% in size; further: potency means the concentration at half of the fitted maximal effect
# [2] = Confirmatory qHTS for VERO E6 Cytotoxicity Assay: Counterscreen for SARS-CoV-2 CPE Assay (AID 1508605); further: nearly all actives have a fitted effect of over 60% in size; further: potency means the concentration at half of the fitted maximal effect
# [3] = Primary qHTS for inhibitors of La Crosse Virus (LACV) - induced cell death in SH-SY5Y cells (AID 1508616; active means well fitted curve in the direction sought with a large enough effect; an effect the other way counts as inactive or inconclusive;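 further: top concentration of the series differs between compounds; higher means more rescue of cells from virus-induced death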)
# Method in brief: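 Rescue of virus-induced death was read as ATPLite luminescence after 6 days at 37C, scaled between DMSO wells with LACV and without virus. Cells were SH-SY5Y, 6000/well, infected at 0.01 MOI after compound addition.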
# [4] = target: Calcium and integrin-binding protein 1 (Homo sapiens) (UniProt Q99828); test: Confirmatory qHTS for Identification of Calcium Integrin Binding Protein 1 (CIB1) Competitor (AID 1508617; active means well fitted curve in the direction sought with a large enough effect; an effect the other way counts as inactive or inconclusive; further: nearly all actives have a fitted effect of over 65% in size; further: potency means the concentration at half of the fitted maximal effect)
# Chain of Calcium and integrin-binding protein 1 (Homo sapiens) (Q99828 whole entry, looked up): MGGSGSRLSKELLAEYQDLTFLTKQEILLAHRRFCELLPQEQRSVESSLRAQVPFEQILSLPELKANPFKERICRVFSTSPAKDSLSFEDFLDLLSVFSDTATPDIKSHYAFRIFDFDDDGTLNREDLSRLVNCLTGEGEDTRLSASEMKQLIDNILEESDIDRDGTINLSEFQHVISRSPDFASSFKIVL
# Method in brief: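 FP competition: CIB1-GST (1 uM final) in 5 mM HEPES pH 7.4, 125 mM NaCl, 5 mM CaCl2, 0.01% Tween20 preincubated 15 min RT with compounds (up to 114 uM), then FITC-alphaIIb peptide (100 nM), 15 min RT; Ex 480/Em 540.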
# [5] = Primary qHTS for small molecule stabilizers of the endoplasmic reticulum resident proteome: Secreted ER Calcium Modulated Protein (SERCaMP) assay (AID 1508630; active means well fitted curve in the direction sought with a large enough effect; an effect the other way counts as inactive or inconclusive)
# Method in brief: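 The SH-SY5Y reporter protocol was run at 3 concentrations up to 38.3 uM (primary) or 11 concentrations (follow-up): 16 h compound, 100 nM thapsigargin for 4 h, then extracellular luciferase luminescence.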
# [6] = A High-Content qHTS Against Drug Library for the Identification of Small Molecules that Inhibit DYT1 Early Onset Primary Dystonia-Associated Cell Pathology (AID 1645839); further: series mostly up to about 46 µM
# Method in brief: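 Cells were seeded and left for 24 h, then dosed with compound alongside tetracycline induction of mutant EGFP-TorsinA. They were incubated for 48 h, fixed in 4% paraformaldehyde, permeabilized and imaged for mislocalization (%pathology) and cell count.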
# [7] = target: Calcium and integrin-binding protein 1 (Homo sapiens) (UniProt Q99828); test: Validation qHTS for Identification of Calcium Integrin Binding protein 1 (CIB1) Competitor (AID 1508618; active means well fitted curve in the direction sought with a large enough effect; an effect the other way counts as inactive or inconclusive)
# Method in brief: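 Fluorescence polarization with 1 uM CIB1-GST and 100 nM FITC-alphaIIb peptide in HEPES pH 7.4, NaCl, 5 mM CaCl2, Tween20. Compounds at up to 114 uM final, preincubated with protein 15 min; read after 15 min more at RT.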
# [8] = target: Calcium and integrin-binding protein 1 (Homo sapiens) (UniProt Q99828); test: Primary qHTS for Identification of Calcium Integrin Binding Protein 1 (CIB1) Competitor (AID 1508620; active means well fitted curve in the direction sought with a large enough effect; an effect the other way counts as inactive or inconclusive;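 further: GST tagged CIB1 binding a fluorescein labelled alphaIIb integrin peptide tracer; top concentration of the series differs between compounds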)
# Method in brief: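 Fluorescence polarization competition: GST-tagged CIB1 (1 uM final) preincubated with compound 15 min at room temperature, then FITC-labelled alphaIIb peptide (100 nM final) added. After 15 min at room temperature, polarization read at Ex 480/Em 540.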
# [9] = Cell Viability qHTS for small molecule stabilizers of the endoplasmic reticulum resident proteome (AID 1508629; active means well fitted curve in the direction sought with a large enough effect; an effect the other way counts as inactive or inconclusive;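 further: potency means the concentration at half of the fitted maximal effect; compound exposure about 46 h in total before the viability read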); details: cell viability counter-screen, 100 nM thapsigargin for final 4 h
smiles,measurement,setting,value
CN(C)CCCN1c2ccccc2Sc2ccc(C(F)(F)F)cc21,Potency,[1],10 µM (active)
Clc1ccc2c(c1)CCc1cccnc1C2=C1CCNCC1,Potency,[2],inactive
O=C(CCCN1CCN(c2ccc(F)cc2)CC1)NC1c2ccccc2CSc2ccccc21 (stereo not drawn),Potency,[2],inactive
same,Potency,[1],inactive
CN(C)CCc1c[nH]c2cccc(O)c12,outcome,[3],inactive
same,Potency,[4],126 µM (active)
same,outcome,[5],inactive
same,outcome,[6],inactive
CC1CCCCN1CCCOC(=O)c1ccc(OC2CCCCC2)cc1 (stereo not drawn),Potency,[2],inactive
same,Potency,[1],8.91 µM (active)
CN(C)CCCN1c2ccccc2Sc2ccccc21,Potency,[2],inactive
COc1ccc2cc1Oc1ccc(cc1)C[C@H]1c3c(cc4c(c3Oc3cc5c(cc3OC)CCN(C)[C@@H]5C2)OCO4)CCN1C,Potency,[2],11.2 µM (active)
same,Potency,[1],1 µM (active)
CCCCN(CCCC)CCC(O)c1cc2c(Cl)cc(Cl)cc2c2cc(C(F)(F)F)ccc12 (stereo not drawn),Potency,[1],3.55 µM (active)
COc1cccc(CCc2ccccc2OCC(CN(C)C)OC(=O)CCC(=O)O)c1 (stereo not drawn),Potency,[2],inactive
c1ccc(-c2ccc(C(c3ccccc3)n3ccnc3)cc2)cc1 (stereo not drawn),Potency,[2],inactive
CCC(=O)c1ccc2c(c1)N(CCCN(C)C)c1ccccc1S2,Potency,[2],inactive
same,Potency,[1],11.2 µM (active)
CCCOC(C(=O)OC1CCN(C)CC1)(c1ccccc1)c1ccccc1,Potency,[2],inactive
COC(=O)C1=C(C)NC(C)=C(C(=O)O[C@@H]2CCCN(Cc3ccccc3)C2)[C@@H]1c1cccc([N+](=O)[O-])c1,Potency,[2],11.2 µM (active)
same,Potency,[1],inactive
CO[C@@H]1[C@@H](O[C@@H]2O[C@H](C)[C@@H](O[C@H]3C[C@@](C)(O)[C@@H](O)[C@H](C)O3)[C@H](N(C)C)[C@H]2O)[C@@H](CC=O)C[C@@H](C)[C@@H](O[C@@H]2CC[C@H](N(C)C)[C@@H](C)O2)/C=C/C=C/C[C@@H](C)OC(=O)C[C@H]1OC(C)=O,Potency,[2],inactive
CC(C)COCC(CN(Cc1ccccc1)c1ccccc1)N1CCCC1 (stereo not drawn),Potency,[2],inactive
same,Potency,[1],11.2 µM (active)
Fc1ccc(C(c2ccc(F)cc2)N2CCN(C/C=C/c3ccccc3)CC2)cc1,Potency,[2],inactive
same,Potency,[1],11.2 µM (active)
O=C(N[C@@H]1N=C(c2ccccc2F)c2cccc3c2N(CC3)C1=O)c1cc2ccccc2[nH]1,outcome,[3],inactive
CN1CCCCC1CCN1c2ccccc2Sc2ccc(S(C)=O)cc21 (stereo not drawn),Potency,[2],inactive
CCCN(CCC)C(=O)C(CCC(=O)OCCCN1CCN(CCOC(=O)Cc2c(C)n(C(=O)c3ccc(Cl)cc3)c3ccc(OC)cc23)CC1)NC(=O)c1ccccc1 (stereo not drawn),Potency,[2],inactive
same,Potency,[1],10 µM (active)
CCOC(=O)[C@H](CCc1ccccc1)N[C@H]1CCc2ccccc2N(CC(=O)O)C1=O,Potency,[2],inactive
CN(C)CCOC(c1ccccc1)c1ccc(Br)cc1 (stereo not drawn),Potency,[2],inactive
CCN(CC)CCCC(C)Nc1c2ccc(Cl)cc2nc2ccc(OC)cc12 (stereo not drawn),Potency,[2],11.2 µM (active)
same,Potency,[1],inactive
CC(=O)c1ccc2c(c1)N(CCCN1CCC(CCO)CC1)c1ccccc1S2,Potency,[2],inactive
same,Potency,[1],11.2 µM (active)
CCCCOc1cc(C(=O)NCCN(CC)CC)c2ccccc2n1,Potency,[2],inactive
O=c1[nH]c2ccccc2n1CCCN1CCN(C(c2ccccc2)c2ccccc2)CC1,Potency,[1],11.2 µM (active)
O=C(CCC1CCN(Cc2ccccc2)CC1)c1ccc2c(c1)NCCCC2,Potency,[2],inactive
CN1CCC(=C2c3ccccc3CCc3sccc32)CC1,Potency,[2],inactive
same,Potency,[1],11.2 µM (active)
NC(=O)CN1CCCC1=O,outcome,[3],inactive
same,outcome,[7],inactive
same,Potency,[8],inactive
same,outcome,[5],inactive
same,outcome,[6],inactive
COC(=O)[C@H]1[C@H]2C[C@@H]3c4[nH]c5cc(OC)ccc5c4CCN3C[C@H]2C[C@@H](OC(=O)/C=C/c2ccc(O)c(OC)c2)[C@@H]1OC,Potency,[2],inactive
same,Potency,[1],12.6 µM (active)
CN(C)CC/C=C1\c2ccccc2Sc2ccc(Cl)cc21,Potency,[2],inactive
same,Potency,[1],8.91 µM (active)
CCN(CC)CCNc1ccc(CO)c2sc3ccccc3c(=O)c12,Potency,[2],10 µM (active)
same,Potency,[1],inactive
Oc1c(I)cc(Cl)c2cccnc12,Potency,[2],3.16 µM (active)
CC(C(O)c1ccccc1)N(C)CCOC(c1ccccc1)c1ccccc1 (stereo not drawn),Potency,[2],inactive
same,Potency,[1],10 µM (active)
CN(C)[C@@H](CCOc1cccc2ccccc12)c1ccccc1,Potency,[2],inactive
same,Potency,[1],10 µM (active)
CN1CCCN(C(c2ccccc2)c2ccc(Cl)cc2)CC1 (stereo not drawn),Potency,[1],10 µM (active)
CN1CCN(CCCN2c3ccccc3Sc3ccc(S(=O)(=O)N(C)C)cc32)CC1,Potency,[2],inactive
C[C@@H](CN(C)C)CN1c2ccccc2Sc2ccccc21,Potency,[2],inactive
CCN(CC)CCOc1ccc2c(c1)C(=O)c1cc(OCCN(CC)CC)ccc1-2,Potency,[2],11.2 µM (active)
Cc1ccc([N+](=O)[O-])[c]2c1[O][Hg]2,Potency,[4],inactive
CC[n+]1c(-c2ccccc2)c2cc(N)ccc2c2ccc(N)cc21,Potency,[9],3.16 µM (active)
